Results as given in the supplement of paper PMC10849652.
Of roughly 7,900 targets only a part is listed; those with a hit were picked by preference. About 0.6% of all pairs of compound and target were hits.

Assays:
Assay in all cases: log2 fold change, soluble protein after heating vs DMSO (PISA); higher = thermal stabilisation; K562 cells, 10 uM, 30 min; active = over 0.2 and 3.5 SD of the protein, either way, in both replicates (recomputed)
[1] = compound: COC1=CC=C(C=C1)CN2C=CC3=C2C=C(C=C3)C(=O)NO
Method in brief: (§1)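 Values are thermal stability changes relative to control samples and are taken from duplicates. They are stated as log2 fold changes. Before quantification by TMTpro 16plex LC-MS/MS with equalised channel sums, K562 cells at 2×10^6 cells/mL were treated with 10 μM compound for 30 min, heated in aliquots for 3 min across 48°C-58°C, pooled, extracted in PBS with 0.5% NP-40 at 4°C, and centrifuged at 21,000xg for 90 min to give the soluble supernatant.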

[2] = compound: CON(C)C(=O)N1N=C(c2cc(F)ccc2F)S[C@@]1(CCCN)c1ccccc1 [filanesib]
Method in brief: as §1

[3] = compound: CO[C@H]1C[C@@H]2CC[C@@H](C)[C@@](O)(O2)C(=O)C(=O)N2CCCC[C@H]2C(=O)O[C@H]([C@H](C)C[C@@H]2CC[C@H](n3cnnn3)[C@H](OC)C2)CC(=O)[C@H](C)/C=C(\C)[C@@H](O)[C@@H](OC)C(=O)[C@H](C)C[C@H](C)/C=C/C=C/C=C/1C [zotarolimus]
Method in brief: as §1

[4] = compound: COc1cc(C(=O)O)ccc1NC(=O)[C@@H]1N[C@@H](CC(C)(C)C)[C@](C#N)(c2ccc(Cl)cc2F)[C@H]1c1cccc(Cl)c1F [idasanutlin]
Method in brief: as §1

[5] = compound: COc1cc(Nc2ncc3c(n2)-c2ccc(Cl)cc2C(c2c(F)cccc2OC)=NC3)ccc1C(=O)O [alisertib]
Method in brief: as §1

[6] = compound: COc1cc2nc(-c3cc(F)ccc3O)nc(N[C@@H]3CNC[C@H]3C(C)(C)O)c2cc1OC
Method in brief: as §1

[7] = compound: COc1cc2ncnc(Nc3ccc(F)c(Cl)c3)c2cc1OCCCN1CCOCC1 [gefitinib]
Method in brief: as §1

[8] = compound: COc1cccc2cc(-c3nc([C@H]4CC[C@H](C(=O)O)CC4)n4ncnc(N)c34)[nH]c12
Method in brief: as §1

[9] = compound: CS(=O)(=O)CCNCc1ccc(-c2ccc3ncnc(Nc4ccc(OCc5cccc(F)c5)c(Cl)c4)c3c2)o1 [lapatinib]
Method in brief: as §1

[10] = compound: CS(=O)(=O)N1CCN(Cc2cc3nc(-c4cccc5[nH]ncc45)nc(N4CCOCC4)c3s2)CC1 [pictilisib]
Method in brief: as §1

[11] = compound: CS(=O)(=O)c1ccc(-c2cnc(N)c(C(=O)Nc3ccccc3)n2)cc1
Method in brief: as §1

[12] = compound: C[C@@H](Oc1cc(-c2cnn(C3CCNCC3)c2)cnc1N)c1c(Cl)ccc(F)c1Cl [crizotinib]
Method in brief: as §1

[13] = compound: C[C@@H]1COCCN1C2=NC(=NC(=C2)C3(CC3)S(=O)(=O)C)C4=C5C=CNC5=CC=C4
Method in brief: as §1

[14] = compound: C[C@H](C1=CC=C(C=C1)C(=O)NC2=C3C=CNC3=NC=C2)N
Method in brief: as §1

[15] = compound: C[C@H](Nc1ncnc2nc[nH]c12)c1cc2cccc(Cl)c2c(=O)n1-c1ccccc1 [duvelisib]
Method in brief: as §1

[16] = compound: Cc1cc(Nc2cc(CN3CCOCC3)c3nc(C)c(Cc4ccc(Cl)cc4F)n3n2)n[nH]1 [gandotinib]
Method in brief: as §1

[17] = compound: Cc1cc(Nc2cc(N3CCN(C)CC3)nc(Sc3ccc(NC(=O)C4CC4)cc3)n2)n[nH]1 [tozasertib]
Method in brief: as §1

[18] = compound: Cc1cc(SCc2sc(-c3ccc(C(F)(F)F)cc3)nc2C)ccc1OCC(=O)O
Method in brief: as §1

[19] = compound: Cc1ccc(-n2nc(C(C)(C)C)cc2NC(=O)Nc2ccc(OCCN3CCOCC3)c3ccccc23)cc1 [doramapimod]
Method in brief: as §1

[20] = compound: Cc1ccc(C(=O)N(CCCN)[C@@H](c2nc3cc(Cl)ccc3c(=O)n2Cc2ccccc2)C(C)C)cc1 [ispinesib]
Method in brief: as §1

Measured: log2 fold change

NHLRC2 (UniProt Q8NBF2)
Sequence of UniProt Q8NBF2 (Q8NBF2 whole entry, looked up): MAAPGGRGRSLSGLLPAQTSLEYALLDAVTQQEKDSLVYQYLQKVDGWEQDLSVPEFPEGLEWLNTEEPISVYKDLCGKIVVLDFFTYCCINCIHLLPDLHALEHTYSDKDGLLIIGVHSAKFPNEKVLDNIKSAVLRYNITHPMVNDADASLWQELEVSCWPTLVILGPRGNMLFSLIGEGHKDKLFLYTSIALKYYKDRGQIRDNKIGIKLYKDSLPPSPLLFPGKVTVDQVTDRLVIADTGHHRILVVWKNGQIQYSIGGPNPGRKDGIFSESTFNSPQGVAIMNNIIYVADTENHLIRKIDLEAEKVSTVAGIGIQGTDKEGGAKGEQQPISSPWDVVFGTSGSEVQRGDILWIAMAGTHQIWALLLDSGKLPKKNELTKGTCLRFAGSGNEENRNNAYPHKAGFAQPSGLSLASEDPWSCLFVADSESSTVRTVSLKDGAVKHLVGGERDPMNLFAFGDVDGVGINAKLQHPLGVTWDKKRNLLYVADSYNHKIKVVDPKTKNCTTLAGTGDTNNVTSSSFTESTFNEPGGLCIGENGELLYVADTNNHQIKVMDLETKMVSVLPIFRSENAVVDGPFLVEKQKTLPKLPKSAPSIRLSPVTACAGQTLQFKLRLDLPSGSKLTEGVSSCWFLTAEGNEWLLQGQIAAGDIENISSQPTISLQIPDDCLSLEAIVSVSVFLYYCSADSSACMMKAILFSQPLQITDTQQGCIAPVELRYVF
inactive: [1] -0.084 | [2] -0.062 | [3] -0.001 | [4] -0.061 | [5] 0.1 | [6] 0.061 | [7] -0.011 | [8] 0.123 | [9] -0.057 | [10] 0.062 | [11] 0.1 | [12] -0.127 | [13] 0.165 | [14] -0.011 | [15] 0.05 | [16] -0.158 | [17] -0.105 | [18] 0.044 | [19] -0.005 | [20] -0.198

MRPS2 (UniProt Q9Y399)
active: [20] -0.352
inactive: [1] -0.052 | [2] -0.05 | [3] -0.02 | [4] -0.054 | [5] -0.19 | [6] 0.005 | [7] -0.036 | [8] 0.006 | [9] 0.071 | [10] -0.015 | [11] -0.043 | [12] 0.078 | [13] 0.032 | [14] 0.048 | [15] -0.003 | [16] -0.117 | [17] 0.027 | [18] 0.022 | [19] -0.049

NMNAT1 (UniProt Q9HAN9)
Sequence of UniProt Q9HAN9 (Q9HAN9 whole entry, looked up): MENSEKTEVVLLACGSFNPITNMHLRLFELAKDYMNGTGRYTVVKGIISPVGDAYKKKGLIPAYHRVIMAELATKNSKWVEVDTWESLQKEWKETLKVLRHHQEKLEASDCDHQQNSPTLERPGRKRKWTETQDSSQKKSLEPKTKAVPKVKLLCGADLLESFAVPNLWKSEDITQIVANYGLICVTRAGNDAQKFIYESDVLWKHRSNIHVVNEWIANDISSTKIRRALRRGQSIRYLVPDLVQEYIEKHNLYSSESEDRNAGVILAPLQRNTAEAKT
inactive: [1] -0.168 | [2] 0.354 | [3] -0.023 | [4] 0.154 | [5] -0.115 | [6] 0.132 | [7] -0.022 | [8] -0.102 | [9] 0.018 | [10] -0.014 | [11] -0.053 | [12] -0.016 | [13] -0.435 | [14] 0.164 | [15] -0.046 | [16] 0.132 | [17] 0.024 | [18] -0.056 | [19] 0.296 | [20] -0.212

MTMR14 (UniProt Q8NCE2)
Sequence of UniProt Q8NCE2 (Q8NCE2 whole entry, looked up): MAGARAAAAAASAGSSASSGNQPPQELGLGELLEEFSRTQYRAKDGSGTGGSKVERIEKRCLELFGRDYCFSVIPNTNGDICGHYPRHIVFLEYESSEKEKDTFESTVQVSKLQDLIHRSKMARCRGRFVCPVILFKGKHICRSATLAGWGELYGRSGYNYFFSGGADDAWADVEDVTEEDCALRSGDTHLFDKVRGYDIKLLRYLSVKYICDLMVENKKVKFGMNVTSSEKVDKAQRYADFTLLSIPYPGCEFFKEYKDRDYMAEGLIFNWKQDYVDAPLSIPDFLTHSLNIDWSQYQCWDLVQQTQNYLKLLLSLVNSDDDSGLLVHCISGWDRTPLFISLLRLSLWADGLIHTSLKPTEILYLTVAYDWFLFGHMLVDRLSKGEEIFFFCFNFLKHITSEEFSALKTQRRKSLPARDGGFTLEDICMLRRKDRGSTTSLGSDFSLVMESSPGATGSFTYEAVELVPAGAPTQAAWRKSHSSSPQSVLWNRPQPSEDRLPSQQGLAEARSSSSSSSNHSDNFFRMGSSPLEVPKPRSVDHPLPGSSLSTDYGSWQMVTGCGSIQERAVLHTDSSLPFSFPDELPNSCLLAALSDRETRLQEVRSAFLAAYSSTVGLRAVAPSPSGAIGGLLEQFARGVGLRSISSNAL
inactive: [1] 0.007 | [2] 0.026 | [3] -0.04 | [4] 0.02 | [5] -0.04 | [6] 0.069 | [7] -0.02 | [8] 0.017 | [9] -0.075 | [10] 0.083 | [11] 0.033 | [12] 0.069 | [13] -0.054 | [14] 0.014 | [15] 0.048 | [16] 0.144 | [17] 0.046 | [18] 0.079 | [19] -0.03 | [20] 0.061

MSH3 (UniProt P20585)
Sequence of UniProt P20585 (P20585 whole entry, looked up): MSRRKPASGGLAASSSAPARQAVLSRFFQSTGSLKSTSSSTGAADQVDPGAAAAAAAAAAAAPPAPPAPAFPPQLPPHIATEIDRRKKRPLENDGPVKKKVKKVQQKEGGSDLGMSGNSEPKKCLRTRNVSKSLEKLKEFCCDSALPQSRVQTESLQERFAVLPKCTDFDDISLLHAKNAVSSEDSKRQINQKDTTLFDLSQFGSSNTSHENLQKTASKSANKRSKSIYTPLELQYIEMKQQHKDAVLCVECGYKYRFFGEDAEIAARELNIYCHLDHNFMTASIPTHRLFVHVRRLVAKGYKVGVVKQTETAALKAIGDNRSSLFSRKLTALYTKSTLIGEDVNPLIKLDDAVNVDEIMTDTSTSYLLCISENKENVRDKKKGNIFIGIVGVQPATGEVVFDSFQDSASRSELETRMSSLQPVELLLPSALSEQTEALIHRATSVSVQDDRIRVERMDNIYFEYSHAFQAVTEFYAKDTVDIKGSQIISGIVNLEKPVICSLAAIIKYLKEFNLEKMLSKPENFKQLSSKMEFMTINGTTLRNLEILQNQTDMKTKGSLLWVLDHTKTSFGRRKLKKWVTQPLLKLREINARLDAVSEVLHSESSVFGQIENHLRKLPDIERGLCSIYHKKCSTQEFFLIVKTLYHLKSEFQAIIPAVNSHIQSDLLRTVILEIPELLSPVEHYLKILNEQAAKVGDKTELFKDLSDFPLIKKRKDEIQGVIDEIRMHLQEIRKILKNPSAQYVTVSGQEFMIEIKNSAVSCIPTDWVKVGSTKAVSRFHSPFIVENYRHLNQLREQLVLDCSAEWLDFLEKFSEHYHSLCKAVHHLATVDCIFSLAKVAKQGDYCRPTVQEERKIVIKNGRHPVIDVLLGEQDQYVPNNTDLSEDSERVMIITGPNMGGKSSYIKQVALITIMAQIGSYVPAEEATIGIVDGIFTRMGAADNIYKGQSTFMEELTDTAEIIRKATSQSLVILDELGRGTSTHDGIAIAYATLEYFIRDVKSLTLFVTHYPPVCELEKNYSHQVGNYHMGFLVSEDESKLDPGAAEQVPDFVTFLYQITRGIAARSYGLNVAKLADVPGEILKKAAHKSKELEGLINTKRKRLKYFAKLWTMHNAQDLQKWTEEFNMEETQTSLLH
inactive: [1] -0.074 | [2] 0.005 | [3] 0.036 | [4] -0.004 | [5] 0.008 | [6] 0.093 | [7] 0.005 | [8] 0 | [9] 0.042 | [10] -0.006 | [11] -0.029 | [12] 0.045 | [13] -0.031 | [14] 0.047 | [15] 0.07 | [16] -0.096 | [17] -0.003 | [18] 0.024 | [19] 0.035 | [20] 0.088

NPC1 (UniProt O15118)
Sequence of UniProt O15118 (O15118 whole entry, looked up): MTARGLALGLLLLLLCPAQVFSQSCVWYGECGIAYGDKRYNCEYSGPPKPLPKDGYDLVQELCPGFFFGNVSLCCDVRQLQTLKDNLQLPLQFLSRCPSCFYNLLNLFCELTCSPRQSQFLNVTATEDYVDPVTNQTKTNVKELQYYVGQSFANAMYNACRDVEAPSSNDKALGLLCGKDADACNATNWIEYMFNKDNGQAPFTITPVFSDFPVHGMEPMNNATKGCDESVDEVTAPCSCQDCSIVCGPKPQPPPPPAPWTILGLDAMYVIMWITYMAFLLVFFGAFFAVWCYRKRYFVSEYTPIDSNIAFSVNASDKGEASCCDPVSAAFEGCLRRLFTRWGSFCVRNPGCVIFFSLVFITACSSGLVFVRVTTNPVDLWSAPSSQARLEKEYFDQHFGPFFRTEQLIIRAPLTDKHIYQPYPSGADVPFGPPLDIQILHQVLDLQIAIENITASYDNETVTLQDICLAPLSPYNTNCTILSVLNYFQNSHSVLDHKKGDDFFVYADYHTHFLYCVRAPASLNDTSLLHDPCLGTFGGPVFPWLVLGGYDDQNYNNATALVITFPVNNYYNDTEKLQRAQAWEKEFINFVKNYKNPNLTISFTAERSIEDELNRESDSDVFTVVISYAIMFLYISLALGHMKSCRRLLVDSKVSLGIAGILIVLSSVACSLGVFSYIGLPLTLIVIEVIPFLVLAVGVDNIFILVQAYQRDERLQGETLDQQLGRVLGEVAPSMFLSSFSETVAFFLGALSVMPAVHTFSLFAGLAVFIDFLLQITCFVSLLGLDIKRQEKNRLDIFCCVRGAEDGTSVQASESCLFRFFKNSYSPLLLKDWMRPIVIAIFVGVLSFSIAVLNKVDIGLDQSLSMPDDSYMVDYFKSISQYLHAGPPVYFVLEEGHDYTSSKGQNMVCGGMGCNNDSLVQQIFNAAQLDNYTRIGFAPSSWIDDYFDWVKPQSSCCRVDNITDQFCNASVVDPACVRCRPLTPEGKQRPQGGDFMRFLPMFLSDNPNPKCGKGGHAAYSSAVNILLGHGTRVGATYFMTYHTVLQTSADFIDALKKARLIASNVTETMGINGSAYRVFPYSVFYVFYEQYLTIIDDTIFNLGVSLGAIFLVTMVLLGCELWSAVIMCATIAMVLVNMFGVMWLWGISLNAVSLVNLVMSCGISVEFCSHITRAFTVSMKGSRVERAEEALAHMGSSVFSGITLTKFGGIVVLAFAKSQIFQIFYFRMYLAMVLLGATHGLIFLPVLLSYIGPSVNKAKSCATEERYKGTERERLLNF
inactive: [1] 0.04 | [2] -0.12 | [3] -0.038 | [4] 0.025 | [5] -0.067 | [6] 0.035 | [7] -0.027 | [8] 0.057 | [9] 0.026 | [10] 0 | [11] 0.016 | [12] -0.132 | [13] 0.024 | [14] -0.102 | [15] 0.043 | [16] 0.015 | [17] -0.04 | [18] -0.038 | [19] -0.087 | [20] -0.148

NEK3 (UniProt P51956)
Sequence of UniProt P51956 (P51956 whole entry, looked up): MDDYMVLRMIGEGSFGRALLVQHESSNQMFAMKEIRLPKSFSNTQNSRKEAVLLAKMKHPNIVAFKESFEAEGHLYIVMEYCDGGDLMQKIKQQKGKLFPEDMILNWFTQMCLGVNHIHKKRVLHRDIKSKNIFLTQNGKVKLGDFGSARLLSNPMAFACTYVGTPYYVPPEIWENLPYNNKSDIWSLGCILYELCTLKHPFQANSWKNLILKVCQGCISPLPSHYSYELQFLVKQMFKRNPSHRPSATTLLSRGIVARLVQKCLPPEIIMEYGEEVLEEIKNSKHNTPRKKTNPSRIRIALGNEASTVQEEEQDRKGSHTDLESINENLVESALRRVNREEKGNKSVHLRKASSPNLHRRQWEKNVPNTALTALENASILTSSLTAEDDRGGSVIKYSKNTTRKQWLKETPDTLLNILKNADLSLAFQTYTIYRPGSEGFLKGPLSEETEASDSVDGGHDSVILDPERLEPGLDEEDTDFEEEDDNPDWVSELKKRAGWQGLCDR
inactive: [1] 0.058 | [2] -0.297 | [3] 0.217 | [4] 0.116 | [5] 0.074 | [6] 0.07 | [7] 0.086 | [8] -0.196 | [9] 0.061 | [10] 0.161 | [11] -0.086 | [12] 0.08 | [13] 0.19 | [14] -0.19 | [15] -0.032 | [16] 0.103 | [17] 0.083 | [18] 0.05 | [19] -0.014 | [20] -0.006

NDUFA7 (UniProt O95182)
Sequence of UniProt O95182 (O95182 whole entry, looked up): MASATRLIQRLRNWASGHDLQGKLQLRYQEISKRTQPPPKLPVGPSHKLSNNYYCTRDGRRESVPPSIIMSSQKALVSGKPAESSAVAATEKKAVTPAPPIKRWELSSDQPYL
inactive: [1] 0.003 | [2] -0.072 | [3] 0.005 | [4] -0.197 | [5] -0.042 | [6] -0.147 | [7] -0.178 | [8] 0.013 | [9] -0.002 | [10] -0.007 | [11] -0.004 | [12] -0.103 | [13] 0.02 | [14] 0.039 | [15] 0.012 | [16] -0.12 | [17] -0.101 | [18] 0.07 | [19] -0.041 | [20] -0.118
